{
  "source": "the OligoGym collection",
  "data": [
    {"molecular_target": "C17orf89", "assay": "pooled miR-30 sensor sort-seq; sequence = guide strand", "settings": "shRNA", "values": [
      {"sequence": "CAGAAGTCCTTACTCAGGCGGC", "sensor-assay potency score (higher = more potent)": -1.6},
      {"sequence": "TTACTCAGGCGGCCGCCCGGGG", "sensor-assay potency score (higher = more potent)": -1.34},
      {"sequence": "TTGGCCGCAGCGGCGAAGCAGC", "sensor-assay potency score (higher = more potent)": -1.67},
      {"sequence": "AGGCCTGCACGCACCTGCCGTA", "sensor-assay potency score (higher = more potent)": -1.48},
      {"sequence": "TCGCACGCGGCCCCACACCGCT", "sensor-assay potency score (higher = more potent)": -1.58},
      {"sequence": "TCGAACTCCCGCGCGCAGAAGT", "sensor-assay potency score (higher = more potent)": -1.83},
      {"sequence": "TTCTTGGCCGCAGCGGCGAAGC", "sensor-assay potency score (higher = more potent)": -1.54},
      {"sequence": "AAGTCCTTACTCAGGCGGCCGC", "sensor-assay potency score (higher = more potent)": -1.52},
      {"sequence": "TACGCCGCGGCCTCGGCCCCGC", "sensor-assay potency score (higher = more potent)": -1.68},
      {"sequence": "AGGGCCTCGAACTCCCGCGCGC", "sensor-assay potency score (higher = more potent)": -1.88},
      {"sequence": "TCCCGCGCGCAGAAGTCCTTAC", "sensor-assay potency score (higher = more potent)": -1.42},
      {"sequence": "TCTTCTTGGCCGCAGCGGCGAA", "sensor-assay potency score (higher = more potent)": -1.65}
    ]},
    {"molecular_target": "C18orf34", "assay": "pooled miR-30 sensor sort-seq; sequence = guide strand", "settings": "shRNA", "values": [
      {"sequence": "TTCTTCATTAACTTTTCTGTGT", "sensor-assay potency score (higher = more potent)": 0.0915},
      {"sequence": "TTGAAGTTCCTGATTCTGCTTA", "sensor-assay potency score (higher = more potent)": 0.774},
      {"sequence": "TTGTCGAGACTTCTGATTCTTT", "sensor-assay potency score (higher = more potent)": -0.716},
      {"sequence": "TTTTGTTGACACAAGGTGCTGG", "sensor-assay potency score (higher = more potent)": 0.854},
      {"sequence": "TTCATCTTCTAGTTGAAGCAGA", "sensor-assay potency score (higher = more potent)": -0.375},
      {"sequence": "TTGTCTTACTTTTAGTTGCTTC", "sensor-assay potency score (higher = more potent)": -0.608},
      {"sequence": "TACACTGTTATCTGAACTGTGT", "sensor-assay potency score (higher = more potent)": 0.065},
      {"sequence": "TAATTCTATAACATCACTCAAA", "sensor-assay potency score (higher = more potent)": -0.981},
      {"sequence": "TAGTTTTTTCTGAAGCACCATT", "sensor-assay potency score (higher = more potent)": -0.995},
      {"sequence": "TATTCTTTCTTGATCTCTGTTG", "sensor-assay potency score (higher = more potent)": -0.0146},
      {"sequence": "TTTCATCTCTCTTTTCTCCTGG", "sensor-assay potency score (higher = more potent)": 0.616},
      {"sequence": "TTTTTTATTGTCTTCCGTCAGT", "sensor-assay potency score (higher = more potent)": -0.408}
    ]},
    {"molecular_target": "C18orf56", "assay": "pooled miR-30 sensor sort-seq; sequence = guide strand", "settings": "shRNA", "values": [
      {"sequence": "TATCTCTTCATCTGGGACCTGG", "sensor-assay potency score (higher = more potent)": -0.00491},
      {"sequence": "ACACACAGCAGCGACAGCCGGG", "sensor-assay potency score (higher = more potent)": -1},
      {"sequence": "TAGTCCTAACCTCAATCCTGCC", "sensor-assay potency score (higher = more potent)": -1.52},
      {"sequence": "ATGCAGGCGCGCTACAGCCTGA", "sensor-assay potency score (higher = more potent)": -1.57},
      {"sequence": "TCGGTATTCGGCATGCAGGCGC", "sensor-assay potency score (higher = more potent)": -0.876},
      {"sequence": "TTAGTATTTTGATCATTGCTGC", "sensor-assay potency score (higher = more potent)": -0.0513},
      {"sequence": "TTAGGGACGTGACTGGCGCGGG", "sensor-assay potency score (higher = more potent)": -1.11},
      {"sequence": "TAGAATTATCTCTTCATCTGGG", "sensor-assay potency score (higher = more potent)": 0.794},
      {"sequence": "TATTTTGATCATTGCTGCCTTT", "sensor-assay potency score (higher = more potent)": -0.437},
      {"sequence": "TTTAGTCCTAACCTCAATCCTG", "sensor-assay potency score (higher = more potent)": -0.687},
      {"sequence": "TCTAATGCATCCTATATCCAGT", "sensor-assay potency score (higher = more potent)": -0.446},
      {"sequence": "TTAGTCCTAACCTCAATCCTGC", "sensor-assay potency score (higher = more potent)": -0.842}
    ]},
    {"molecular_target": "C19orf26", "assay": "pooled miR-30 sensor sort-seq; sequence = guide strand", "settings": "shRNA", "values": [
      {"sequence": "TGAGTCACACTCGTGGATGGTG", "sensor-assay potency score (higher = more potent)": -0.617},
      {"sequence": "TTGCAGAGGAGCAGGACGCCAG", "sensor-assay potency score (higher = more potent)": -1.16},
      {"sequence": "TTCTTGACCTTGAAATAGGGGC", "sensor-assay potency score (higher = more potent)": -0.421}
    ]}
  ]
}
